# Measured values published in the supplement of paper PMC8726507.
# Unmarked numbers belong to inactive results.
# Test system: Plasmodium falciparum NF54-HGL (transmission to Anopheles stephensi)
# Assay: percentage of barcode signal found in uninfected mosquitoes (transmission-blocking activity); higher = stronger blocking of transmission to mosquito, active = 80 or more
# Settings: 10 µM; gametocyte preincubation time 24 h; readout time post-feed 8 days
# Description: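 The mixture was fed to Anopheles stephensi in 96-well plates as blood meals tagged with DNA-barcoded Asaia bacteria. Eight days later, mosquitoes were classed infected or uninfected by luminescence (mean + 5 SD of unfed controls). Barcodes were quantified by Luminex MagPlex-TAG in the pooled uninfected and infected Asaia cultures, background-corrected, and the score is % of barcode signal in uninfected mosquitoes = 100*Iu/(Iu+Ii).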
row,SMILES,percentage of barcode signal found in uninfected mosquitoes [%]
1,CNc1snc(C)c1C(=O)NCCOc1ccc(OC)cc1,25.3
2,CC[C@H](CO)NCCN[C@H](CC)CO,24.2
3,CCOC(=O)c1cc(-c2csc(Nc3c(C)cc(C)cc3C)n2)on1,11.5
4,c1csc(-c2cnc3sc(NCC4CCOCC4)nn23)c1,38.7
5,COc1ccc(C2CC(c3cccs3)=NN2C(=O)c2ccco2)cc1OC (stereo not given),57.1
6,CC(Oc1cccc(Cl)c1)C(=O)Nc1ccc2oc(-c3ccncc3)nc2c1 (stereo not given),47.8
7,CCOc1ccc2cc(-c3nn(C(C)(C)C)c(N)c3C(N)=O)cnc2c1,71.5
8,CN1CCN(CCCOc2ncc(Nc3ncc(-c4ccc(C(F)(F)F)c(F)c4)nc3C(N)=O)cn2)CC1,75.6
9,CC1CCCCN1C(=O)NCCc1coc(-c2ccc(F)cc2)n1 (stereo not given),42
10,O=C(Nc1nnc(-c2ccc(Cl)s2)o1)c1ccc(Cl)s1,0.515
11,CC1COC2(CCN(c3nc(=O)c4cc(C(F)(F)F)cc([N+](=O)[O-])c4s3)CC2)O1 (stereo not given),26.7
12,NCCCC(N)(C(=O)O)C(F)F (stereo not given),37.7
13,CCC(Sc1nc2ccccc2o1)C(=O)Nc1nccs1 (stereo not given),-4.79
14,c1ccc(-c2cc(N3CCCCC3)c3ccccc3n2)nc1,53.1
15,O=C(NC1CC1)c1ccc(N2CCOc3ccc(Cl)cc32)s1,49.7
16,COc1ccccc1OCCCCn1c(C2CC2)nc2ccccc21,48.5
17,Brc1cncc(-c2cc(NCCCn3ccnc3)nc(-c3ccccc3)n2)c1,-0.102
18,CCOc1ccc2cc(-c3nn(CC4CCN(C)CC4)c4ncnc(N)c34)ccc2c1,-7.02
19,CNC(=O)c1cc(S(=O)(=O)N2CCN(c3ccccn3)CC2)cs1,37.8
20,O=C(c1ccco1)N(CCCn1ccnc1)c1nc2c(Cl)cccc2s1,17.2
21,COc1ccccc1CNC(=O)c1cc(C2CC2)nc2c1cnn2C(C)C,62.8
22,CCc1cc(=O)n(C)c(SC(C)C(=O)Nc2ccc(F)cc2)n1 (stereo not given),48.5
23,O=C(NCc1ccoc1)N1CCN(Cc2ccc3c(c2)OCO3)CC1,25.5
24,Cc1nc(-c2ccccn2)nc(N2CCC(Cc3ccccc3)C2)c1Cl (stereo not given),78

# Same assay, conditions: 20 µM; gametocyte preincubation time 24 h; readout time post-feed 8 days
row,SMILES,percentage of barcode signal found in uninfected mosquitoes
1,C[C@H](C(N)=O)N1CCCC[C@H]1c1ccc(OCc2cccc(F)c2)cc1,25%
2,O=C(Nc1c(O)cccc1-c1nc2c(C(=O)O)cccc2o1)c1cc(-c2ccccc2)on1,20.8%
3,Cc1ccc2[nH]c(C3CCCNC3)c(-c3ccncc3)c2c1 (stereo not given),79.4%
4,NCCC(O)C(=O)N[C@@H]1C[C@H](N)[C@@H](OC2O[C@H](CN)[C@@H](O)[C@H](O)[C@H]2O)[C@H](O)C1OC1O[C@H](CO)[C@@H](O)[C@H](N)[C@H]1O (stereo not given in full),37.6%
5,FC(F)(F)c1cc(NCCc2ccccc2)nc(-c2ccccn2)n1,62.2%
6,C[C@H]1COc2c(N3CCN(C)CC3)c(F)cc3c(=O)c(C(=O)O)cn1c23,-1.12%
7,Nc1ncc(-c2cn[nH]c2)cc1-c1nc2cc(Cl)cnc2[nH]1,48.9%
8,Cc1[nH]c2cc(F)cc(F)c2c(=O)c1-c1ccc(Oc2ccc(OC(F)(F)F)cc2)cc1,78.3%
9,COc1cccc(OC)c1C(=O)Nc1ccc(Cl)c(-c2nc3ccccc3s2)c1,13.2%
10,CCc1ccc(S(=O)(=O)Nc2cc(CN3CCN(CCC(C)C)CC3)ccc2C)cc1,22.9%
11,N#CCN(CCCCN1CCN(c2ccc(F)cc2)CC1)C(=O)OCc1ccccc1,36.5%
12,CC(C)=CCC/C(C)=C\CNCCNC1C2CC3CC(C2)CC1C3 (stereo not given),81.8% (active)
13,C[C@H](C(N)=O)N1CCCC[C@@H]1c1ccc(OCc2cccc(F)c2)cc1,17.3%
14,O=C(Nc1cccc(-c2ccc(NCCCN3CCCC3)nc2)c1)c1ccccc1,29.8%
15,CC(C)NCC(=O)Nc1cccc(C(=O)Nc2cccc(C(F)(F)F)c2)c1,54%
16,COc1cc(-c2cc(-c3ccc(S(C)(=O)=O)cc3)cnc2N)ccc1O,48.6%
